The panel holds about 83,000 compounds, 20% with a hit somewhere; the sample as a whole holds those more often.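 Activity criterion: percent growth below 10, measured after cells in 96-well plates were exposed to a single compound concentration for 48 hours.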 The source made the active and inactive calls.
What was measured:
Assay in all cases: NCI-60 one-dose screen, 48 h (100 = growth as untreated, 0 = no growth, -100 = all killed)
Conditions in all cases: 10 µM
[1] = tested on: DU-145 prostate
[2] = tested on: K-562 leukemia
[3] = tested on: MALME-3M melanoma
[4] = tested on: MDA-MB-231 breast
[5] = tested on: RXF 393 renal
[6] = tested on: SF-268 CNS
[7] = tested on: SF-295 CNS
[8] = tested on: SF-539 CNS
[9] = tested on: UACC-257 melanoma
[10] = tested on: M14 melanoma
[11] = tested on: HCT-15 colon
[12] = tested on: HT29 colon
[13] = tested on: SNB-75 CNS
[14] = tested on: SNB-19 CNS
[15] = tested on: U251 CNS
[16] = tested on: PC-3 prostate
[17] = tested on: SK-MEL-5 melanoma
[18] = tested on: LOX IMVI melanoma
[19] = tested on: SK-MEL-28 melanoma
[20] = tested on: UACC-62 melanoma

Measured: growth

CCN(CC)c1ccc(/C=C/C2=[N+](C)c3ccccc3C2(C)C)c(C)c1
inactive: [1] 20.3% | [5] 29.5% | [6] 22.7% | [8] 18% | [10] 10.5% | [11] 10.5% | [14] 20.6%
active: [2] 6.13% | [3] -33.4% | [4] -1.06% | [7] 4.27% | [9] -15.9% | [12] 2.67% | [13] 7.22% | [15] 7.12% | [16] 7.18% | [17] -97.5% | [18] 3.02% | [19] 9.14%

C/C(=N\NC(=S)N1CCCC1)c1ccccn1
active: [2] 7.97% | [3] -8.16% | [6] 9.48% | [7] -6.83% | [8] 4.96% | [9] -32.4% | [10] 6.19% | [15] 4.05% | [17] 4.15% | [20] -35.9%
inactive: [1] 16.7% | [4] 27.9% | [5] 21.5% | [11] 31% | [12] 26.3% | [13] 39.2% | [14] 20.3% | [16] 24.7% | [19] 24.3%

COc1ccc(N2CCN(c3nc(-c4ccccc4)c(C#N)c(=O)[nH]3)CC2)cc1
inactive: [1] 107% | [2] 87.6% | [3] 80.8% | [4] 106% | [5] 105% | [6] 108% | [7] 102% | [8] 99.6% | [9] 109% | [10] 96.8% | [11] 99.4% | [12] 108% | [13] 73.2% | [14] 103% | [15] 95.6% | [16] 87.2% | [17] 96.4% | [19] 110%

O=C(Nc1cccc(-c2nc3ccccc3[nH]2)c1)c1cccc(NC(=O)c2ccco2)c1
active: [2] 2.96% | [9] -20.2% | [10] 3.76%
inactive: [1] 103% | [3] 73.9% | [4] 34.6% | [5] 67.6% | [6] 75.7% | [7] 80.3% | [8] 64.9% | [11] 50.9% | [12] 27.6% | [13] 72.2% | [14] 89.4% | [15] 61.8% | [16] 68.5% | [17] 43.4% | [18] 41.8% | [19] 30.3%

O=C(NCCc1nccs1)c1cnc2c(S)cccc2c1
inactive: [1] 22.9% | [3] 40.1% | [4] 13.6% | [6] 37.7% | [7] 38.8% | [8] 22.8% | [9] 17.7% | [10] 10.7% | [11] 17.6% | [12] 20.4% | [13] 44.1% | [14] 28.5% | [15] 12.8% | [16] 34.2% | [19] 30.5%
active: [2] 4.3% | [5] 9.59% | [17] -22.1% | [18] 2.38%

CCCCCc1cc[n+](CC(=O)c2ccc(Cl)cc2)cc1
inactive: [1] 95.2% | [2] 90.7% | [3] 89.8% | [4] 76.6% | [5] 95.6% | [6] 84.7% | [7] 94% | [8] 93.9% | [9] 97.5% | [10] 85.9% | [11] 98.5% | [12] 64.7% | [13] 84.4% | [14] 96.7% | [15] 97.8% | [16] 85.7% | [17] 94.9% | [18] 87.4% | [19] 101%

C=CCN1C(=O)/C(=C\c2ccc3c(c2)CCC3)SC1=S
inactive: [1] 106% | [2] 103% | [3] 93.7% | [4] 98.8% | [5] 101% | [6] 102% | [7] 95.2% | [8] 95.5% | [9] 110% | [10] 101% | [11] 98.8% | [12] 97.4% | [13] 99.9% | [14] 94.2% | [15] 100% | [16] 107% | [17] 99.6% | [18] 98.5% | [19] 113%

COc1ccc(Nc2nc(NCc3ccccc3)c3ccccc3n2)cc1
inactive: [1] 79.6% | [2] 55.5% | [3] 39.7% | [4] 41% | [5] 14.5% | [6] 31.3% | [7] 19.6% | [8] 60.9% | [9] 76.5% | [10] 76.9% | [11] 72.4% | [12] 49% | [14] 14.4% | [15] 32.9% | [16] 57.3% | [20] 65.3% | [18] 46.8% | [19] 67.7%
active: [13] -33%

COc1ccc(C2C=C(c3ccc(Cl)cc3)N=C3SC=CN32)c(Br)c1 (stereo not drawn)
inactive: [1] 97% | [2] 66.1% | [3] 106% | [4] 47.7% | [5] 69.8% | [6] 71.2% | [7] 55.6% | [8] 91.1% | [9] 83.2% | [10] 78.6% | [11] 74% | [12] 65.2% | [13] 63.6% | [14] 66.9% | [15] 70.2% | [16] 45.2% | [20] 75.2% | [18] 71.2% | [19] 63.5%

CC(C)OP(=O)(O)c1ncc(-c2ccc(C(F)(F)F)cc2)c(NC2CCCCCC2)n1
active: [3] 5.39%
inactive: [1] 90.1% | [2] 36.3% | [4] 89.9% | [5] 90.1% | [6] 75.6% | [7] 11.5% | [8] 92.4% | [9] 28.6% | [10] 53.7% | [11] 95.4% | [12] 47.5% | [13] 73% | [14] 71.3% | [15] 30.4% | [16] 24.2% | [17] 43% | [18] 64.6% | [19] 51.4%

Cc1ccc(/C(CS(=O)(=O)c2ccc(C)cc2)=N\O)cc1
inactive: [1] 111% | [2] 105% | [3] 116% | [4] 103% | [5] 93.6% | [6] 108% | [7] 90.8% | [8] 97.3% | [9] 97% | [10] 116% | [11] 95.2% | [12] 99.7% | [13] 87.8% | [14] 88% | [15] 90.4% | [20] 87.3% | [18] 102% | [19] 103%

Cc1nnc2c3nnc(-c4ccc(Cl)cc4)n3c3ccccc3n12
inactive: [1] 103% | [2] 90% | [3] 88.6% | [4] 100% | [5] 102% | [6] 100% | [7] 88.2% | [8] 92.2% | [9] 98.1% | [10] 96.7% | [11] 97.4% | [12] 103% | [13] 89.1% | [14] 106% | [15] 100% | [17] 99.7% | [20] 97.7% | [18] 97.2% | [19] 104%

COC(=O)c1cnc2c(c1)Oc1ccccc1-c1ccnn1-2
inactive: [1] 109% | [2] 90.7% | [3] 101% | [4] 94.8% | [5] 107% | [6] 98.7% | [7] 105% | [8] 97% | [9] 101% | [10] 98.8% | [11] 102% | [12] 90.3% | [13] 86.5% | [14] 106% | [15] 90.7% | [17] 94.1% | [20] 106% | [18] 91.3% | [19] 116%

O=C1/C(=C/c2ccc(O)cc2)Oc2ccc(Cl)cc21
inactive: [1] 114% | [2] 96% | [3] 82.4% | [4] 60.1% | [5] 65.6% | [6] 93% | [7] 89.9% | [8] 66.7% | [9] 79% | [10] 93.9% | [11] 89.1% | [12] 155% | [13] 82.8% | [14] 85.1% | [15] 89.9% | [17] 74.8% | [20] 82.5% | [18] 82.3% | [19] 142%

COc1ccc(-c2cc(/C=C/C(=O)c3ccc(N)cc3)[nH]n2)cc1OC
inactive: [1] 22.8% | [2] 24.4% | [3] 109% | [4] 38.8% | [5] 21.2% | [6] 18.8% | [7] 41% | [9] 126% | [10] 84.4% | [11] 26% | [12] 22.6% | [13] 36.8% | [14] 51.6% | [16] 41.8% | [17] 63.4% | [20] 71.2% | [19] 41.9%
active: [8] 7.79% | [18] -45.5%

Source: PubChem BioAssay (NCI)
